PubChem BioAssay AID1159580 (chemical genetic matrix, 2015)
Screen size: about 5,500 compounds; about 2,000 (36%) were called active. Roughly 18% stayed inconclusive and do not appear here. Cut-off read from the data, not from the text of the source: active = normalized growth mostly below about 0.91 (no sharp cut-off); inconclusive = no clear call, values can overlap the other calls; inactive = mostly above about 0.92. This is one part of the list.

Test: chemical genetic growth profiling, strain panel (AID 1159580);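 note: tested at 20 µM; growth read once vehicle control cultures reached saturation at 30 °C; 1 = growth at the plate median or of vehicle wells; lower values mean less growth of the strain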
Conditions: S. cerevisiae deletion strains, growth OD

Measured: normalized growth

N#C/C(N=Cc1cc(Cl)cc(Cl)c1O)=C(\C#N)N=Cc1cc(Cl)cc(Cl)c1O
inactive: locus YAR019C, strain CDC15, active compounds read low 0.923 | locus YBL105C, strain PKC1, active compounds read low 0.929 | locus YBR135W, strain CKS1, active compounds read low 0.927 | locus YBR136W, strain MEC1, active compounds read low 0.917 | locus YBR160W, strain CDC28, active compounds read low 0.922 | locus YDL017W, strain CDC7, active compounds read low 0.923 | locus YDL028C, strain MPS1, active compounds read low 0.915 | locus YDL101C, strain DUN1, active compounds read low 0.954 | locus YDL108W, strain KIN28, active compounds read low 0.926 | locus YDL132W, strain cdc53, active compounds read low 0.943 | locus YDL214C, strain PRR2, active compounds read low 0.754 | locus YDR052C, strain DBF4, active compounds read low 0.936 | locus YDR054C, strain cdc34, active compounds read low 0.916 | locus YDR226W, strain ADK1, active compounds read low 0.925 | locus YER123W, strain YCK3, active compounds read low 0.735 | locus YER133W, strain GLC7, active compounds read low 0.725 | locus YFL009W, strain cdc4, active compounds read low 0.931 | locus YFL029C, strain CAK1, active compounds read low 0.929 | locus YFR003C, strain YPI1, active compounds read low 0.914 | locus YFR019W, strain FAB1, active compounds read low 0.912 | locus YFR028C, strain CDC14, active compounds read low 0.931 | locus YIL147C, strain SLN1, active compounds read low 0.914 | locus YJL128C, strain PBS2, active compounds read low 0.905 | locus YJR016C, strain ILV3, active compounds read low 0.93 | locus YKL067W, strain YNK1, active compounds read low 0.74 | locus YKL193C, strain SDS22, active compounds read low 0.922 | locus YML070W, strain DAK1, active compounds read low 0.747 | locus YMR001C, strain CDC5, active compounds read low 0.919 | locus YMR277W, strain FCP1, active compounds read low 0.92 | locus YNL006W, strain LST8, active compounds read low 0.93 | locus YNL161W, strain CBK1, active compounds read low 0.929 | locus YNL183C, strain NPR1, active compounds read low 0.587 | locus YNL207W, strain RIO2, active compounds read low 0.916 | locus YNL222W, strain SSU72, active compounds read low 0.937 | locus YOL078W, strain AVO1, active compounds read low 0.928 | locus YOL136C, strain PFK27, active compounds read low 0.769 | locus YOR329C, strain SCD5, active compounds read low 0.931 | locus YPL209C, strain IPL1, active compounds read low 0.934 | locus YPR025C, strain CCL1, active compounds read low 0.935 | locus YPR106W, strain ISR1, active compounds read low 0.923 | locus YPR111W, strain DBF20, active compounds read low 0.927 | strain NNK1, active compounds read low 0.908 | strain TSCII, active compounds read low 0.934
active: locus YDR477W, strain SNF1, active compounds read low 0.503 | locus YGR040W, strain KSS1, active compounds read low 0.621 | locus YGR052W, strain FMP48, active compounds read low 0.552 | locus YGR092W, strain DBF2, active compounds read low 0.129 | locus YHR030C, strain SLT2, active compounds read low 0.381 | locus YHR079C, strain IRE1, active compounds read low 0.397 | locus YHR082C, strain KSP1, active compounds read low 0.587 | locus YHR205W, strain SCH9, active compounds read low 0.415 | locus YJL095W, strain BCK1, active compounds read low 0.448 | locus YJL157C, strain FAR1, active compounds read low 0.664 | locus YJR066W, strain TOR1 (second series), active compounds read low 0.588 | locus YJR066W, strain TOR1, active compounds read low 0.414 | locus YKL048C, strain ELM1, active compounds read low 0.594 | locus YKL101W, strain HSL1, active compounds read low 0.538 | locus YKL203C, strain TOR2, active compounds read low 0.454 | locus YLR113W, strain HOG1, active compounds read low 0.509 | locus YLR133W, strain CKI1, active compounds read low 0.52 | locus YLR403W, strain SFP1, active compounds read low 0.457 | locus YMR205C, strain PFK2 (second series), active compounds read low 0.609 | locus YNL020C, strain ARK1, active compounds read low 0.403 | locus YNL307C, strain MCK1 (second series), active compounds read low 0.286 | locus YOR061W, strain CKA2, active compounds read low 0.349 | locus YOR119C, strain RIO1, active compounds read low 0.476 | locus YOR231W, strain MKK1, active compounds read low 0.475 | locus YPL031C, strain PHO85, active compounds read low 0.547 | locus YPL153C, strain RAD53, active compounds read low 0.538 | locus YPL204W, strain HRR25, active compounds read low 0.63 | locus YPL256C, strain CLN2, active compounds read low 0.503
